SMILES strings stand for the structures. ± gives the standard deviation of the averaged measurements.

For the assay, the system named is Caenorhabditis elegans N2. Nature of the assay: egg-laying rate relative to DMSO control (M9 buffer background) (fraction of control); higher = more egg-laying. The settings on record: 60 µM, 1 h. As to the method:
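About 20 young-adult wild-type C. elegans (N2) per well in 96-well plates were exposed to 60 uM compound for 1 h at room temperature, either in M9 buffer (to find stimulators) or in 12.3 mM serotonin + 7.7 mM nicotine (NS, to find inhibitors). Eggs per worm per hour were counted by automated imaging and normalised to the mean of proximal DMSO control wells. Values average the primary screen and two retests of the worm-active (wactive) Egl modulators.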
`CCOc1ccc(/C=C/[N+](=O)[O-])cc1` [wact-385] gave an egg-laying rate of 0.274 ± 0.14.

The record behind these values is the supplement of paper PMC9402605.
